Whole data set: some 5,000 sequences, median “log2 normalized fluorescence” near 0.089, cut for the highest 2% near 0.81. The entries come from a sample that favours the highest values as a whole.

The source of these data is paper PMC5515408, “Sequence-specific DNA binding by MYC/MAX to low-affinity non-E-box motifs”.

Sequence of MYC (p64);MAX (p21), in MYC:MAX (P01106 16-454, chain 1 of 2): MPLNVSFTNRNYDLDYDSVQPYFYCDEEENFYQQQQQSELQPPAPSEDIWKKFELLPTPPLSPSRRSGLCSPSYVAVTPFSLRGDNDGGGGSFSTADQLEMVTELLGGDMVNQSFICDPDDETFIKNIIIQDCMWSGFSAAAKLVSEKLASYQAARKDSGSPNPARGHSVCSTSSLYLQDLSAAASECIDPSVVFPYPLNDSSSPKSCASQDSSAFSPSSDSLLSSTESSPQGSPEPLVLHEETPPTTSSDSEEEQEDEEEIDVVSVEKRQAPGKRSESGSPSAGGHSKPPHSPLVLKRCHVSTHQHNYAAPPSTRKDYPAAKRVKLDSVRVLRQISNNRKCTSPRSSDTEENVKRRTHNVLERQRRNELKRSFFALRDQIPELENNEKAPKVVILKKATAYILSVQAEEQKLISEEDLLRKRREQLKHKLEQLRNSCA
Sequence of MYC (p64);MAX (p21), in MYC:MAX (P61244 other isoform, or with tags, fused parts or gaps |, chain 2 of 2): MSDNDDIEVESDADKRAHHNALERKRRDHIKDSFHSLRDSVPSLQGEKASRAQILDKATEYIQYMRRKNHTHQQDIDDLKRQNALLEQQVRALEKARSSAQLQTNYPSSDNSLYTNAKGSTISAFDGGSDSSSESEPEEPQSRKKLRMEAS

The assay concerns the target MYC (p64);MAX (p21), in MYC:MAX (human;human, UniProt P01106-1;P61244-2 1-439;1-151, |). The assay is described as follows: protein-binding microarray (anti-MAX antibody); PBM: 15 mM Tris-HCl pH 7.5, 100 mM KCl, 0.075% NP40, 7.5 mM beta-mercaptoethanol, 375 ng/ul BSA, 8 ng/ul poly(dA-dT):(dA-dT), 550 ng complex, 60 min, room tempe; high values mean tight binding. Particulars: protein: recombinant;recombinant; tags: 6xHis;6xHis; copies: 1;1; label: 3' end of printed strand (linker) attached to glass slide; dsDNA, one strand shown. The method in brief:
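For each of ~5000 unique double-stranded 12-nt sequences, spotted in triplicate on a custom Agilent glass array, binding of His-tagged human MYC:MAX or MAX:MAX dimers is reported as log2 normalized fluorescence. The dimers (550 ng, E. coli-expressed) were incubated for 60 min at room temperature in Tris-KCl buffer, pH 7.5, with NP40, BSA and poly(dA-dT) competitor. Detection used anti-MAX and secondary antibodies with a 543 nm scan.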
For the sequence “CCGGCTGCCATGTGGTTTTAATAGCTAAGATTACTATATCGACG”, the binding signal was 0.633 log2 normalized fluorescence. In the case of “CCGGCTGAACCAGTGTATTAATAGCTAAGATTACTATATCGACG”, the binding signal is 0.036 log2 normalized fluorescence. Take “CCGGCGGGCACGTGGTATTAATAGCTAAGATTACTATATCGACG”: the binding signal was 0.738 log2 normalized fluorescence. For the sequence “CCGGCTGACACGTGAGGTTAATAGCTAAGATTACTATATCGACG”, the binding signal is 0.702 log2 normalized fluorescence. As for “CCGGCAGACACGAGGTATTAATAGCTAAGATTACTATATCGACG”, the binding signal is 0.93 log2 normalized fluorescence. Consider “CCGGCTGACACGTGTGCTTAATAGCTAAGATTACTATATCGACG”, for which the binding signal was 0.818 log2 normalized fluorescence. To “CCGGCTGACACGTGGGGTTAATAGCTAAGATTACTATATCGACG” belongs 1 log2 normalized fluorescence.

Consider “CCGGCTGACACGTGTTGTTAATAGCTAAGATTACTATATCGACG”, for which the binding signal was 0.83 log2 normalized fluorescence.

“CCGGCTGAGTGAGTGTATTAATAGCTAAGATTACTATATCGACG”: the binding signal is 0.08 log2 normalized fluorescence. To “CCGGCCGCCACGTGGTATTAATAGCTAAGATTACTATATCGACG” belongs 0.88 log2 normalized fluorescence; to “CCGGCTCCAACGTGGTATTAATAGCTAAGATTACTATATCGACG”, 0.579 log2 normalized fluorescence. Consider “CCGGCAGACACGTGTTATTAATAGCTAAGATTACTATATCGACG”, for which the binding signal was 0.993 log2 normalized fluorescence.

Take “CCGGCTTGCACGTGGTATTAATAGCTAAGATTACTATATCGACG”: the binding signal is 1.01 log2 normalized fluorescence. With “CCGGCCGTCACGTGGTTTTAATAGCTAAGATTACTATATCGACG”, the binding signal is 0.74 log2 normalized fluorescence.

In the case of “CCGGCTAACACGCGGTCTTAATAGCTAAGATTACTATATCGACG”, the binding signal was 0.739 log2 normalized fluorescence. As for “CCGGCTGATATAATGTATTAATAGCTAAGATTACTATATCGACG”, the binding signal was 0.0653 log2 normalized fluorescence. Take “CCGGCTGCATCGTGGTATTAATAGCTAAGATTACTATATCGACG”: the binding signal was 0.636 log2 normalized fluorescence. Take “CCGGCTGACGCACTGTATTAATAGCTAAGATTACTATATCGACG”: the binding signal is 0.457 log2 normalized fluorescence. With “CCGGCTGACCTCCCGTATTAATAGCTAAGATTACTATATCGACG”, the binding signal is 0.167 log2 normalized fluorescence. On to “CCGGCTGAGGGGAGGTATTAATAGCTAAGATTACTATATCGACG”, for which the binding signal is 0.438 log2 normalized fluorescence. Take “CCGGCTGATAAGGTGTATTAATAGCTAAGATTACTATATCGACG”: the binding signal is 0.0319 log2 normalized fluorescence. With “CCGGCTGAGATGCTGTATTAATAGCTAAGATTACTATATCGACG”, the binding signal is -0.0512 log2 normalized fluorescence. Consider “CCGGCTGACCGTAAGTATTAATAGCTAAGATTACTATATCGACG”, for which the binding signal was 0.214 log2 normalized fluorescence. To “CCGGCTGAAGACCTGTATTAATAGCTAAGATTACTATATCGACG” belongs 0.0334 log2 normalized fluorescence; to “CCGGCCAGCACGTGGTATTAATAGCTAAGATTACTATATCGACG”, 0.793 log2 normalized fluorescence. Consider “CCGGCTGACACGTGACGTTAATAGCTAAGATTACTATATCGACG”, for which the binding signal was 0.654 log2 normalized fluorescence. For the sequence “CCGGCCGACACGCGGTTTTAATAGCTAAGATTACTATATCGACG”, the binding signal is 0.82 log2 normalized fluorescence.

Take “CCGGCCGACACGTTGTTTTAATAGCTAAGATTACTATATCGACG”: the binding signal is 0.661 log2 normalized fluorescence. With “CCGGCTGACACGTGCAATTAATAGCTAAGATTACTATATCGACG”, the binding signal is 0.779 log2 normalized fluorescence.
